GBA mod – Glucocerebrosidase; Potency, µM; actives 1.1% (n = 48,000); purified enzyme, resorufin glucoside fluorescence (screen aimed at inhibitors), 20 min; Lysosomal acid glucosylceramidase (Homo sapiens), P04062; AID 360, 2006; in the data active means potency below about 15 µM; inconclusive means mostly about 16 µM to 33 µM;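 further: the screen sought inhibitors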
Target sequence (P04062 whole entry, looked up): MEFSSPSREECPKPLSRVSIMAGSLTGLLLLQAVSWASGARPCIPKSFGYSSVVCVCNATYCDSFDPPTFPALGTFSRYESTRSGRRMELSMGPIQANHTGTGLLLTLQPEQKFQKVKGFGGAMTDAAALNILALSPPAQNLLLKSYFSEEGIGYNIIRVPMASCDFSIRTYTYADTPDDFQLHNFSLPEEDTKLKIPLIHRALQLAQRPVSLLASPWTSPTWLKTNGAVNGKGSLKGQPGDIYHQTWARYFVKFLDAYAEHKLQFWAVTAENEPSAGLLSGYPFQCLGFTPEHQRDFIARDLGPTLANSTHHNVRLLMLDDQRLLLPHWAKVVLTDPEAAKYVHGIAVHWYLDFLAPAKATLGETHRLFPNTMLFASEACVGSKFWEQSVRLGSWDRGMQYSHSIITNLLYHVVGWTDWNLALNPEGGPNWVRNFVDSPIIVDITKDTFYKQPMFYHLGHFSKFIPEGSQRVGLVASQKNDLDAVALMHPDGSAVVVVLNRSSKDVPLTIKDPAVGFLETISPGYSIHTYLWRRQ
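Normal human glucocerebrosidase (0.2 nM final) was assayed with resorufin β-D-glucopyranoside (30 uM final) in 50mM citric acid/KH2PO4, 10mM sodium taurocholate, 0.01% tween-20, pH 5.9. Compounds were titrated; fluorescence (Ex 548, Em 600) read after 20 min at RT.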
Luciferase inh – qHTS Assay for Inhibitors of Firefly Luciferase; Luciferin 4-monooxygenase (Photinus pyralis), P08659; AID 411, 2009; Potency, µM (top dose mostly 57.1 µM), inactives show at the top dose activity change, negative = inhibition, usual class: inhibitors; actives 2.2% (n = 72,000); purified firefly luciferase, luminescence, 8 min; active means well fitted inhibition curve with a large enough effect; inconclusive means small, poorly fitted or top-dose-only effect; further: on the % scale 0 is the no-effect control and ±100 the full control effect; nearly all actives have a fitted effect of over 40% in size
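Luminescence read-out after 8 min at room temperature; enzyme reaction used luciferin plus 10 uM ATP (linear range) in imidazole buffer pH 7.2 with KCl, MgCl2, Tween 20 and BSA. Each sample was run as a titration.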
Bst PK mod – Pyruvate Kinase; purified pyruvate kinase, luminescence ATP production; ribose 5-phosphate activator present at AC10; Potency, µM; actives 1.2% (n = 51,000); in the data active means potency below about 11 µM; inconclusive means mostly about 12 µM to 25 µM;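 the screen sought inhibitors and activators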;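 further: scaled between full activation by ribose 5 phosphate and full inhibition by luteolin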
* hit, by the source's call; i = inactive; ? = inconclusive; nt = no result shown; [ ] = remark or other dose. In the library only some 3.4% were active in any assay of this set; here they are far more common. Potency means the concentration at half of the fitted maximal effect.

SMILES | GBA mod | Luciferase inh | Bst PK mod
COC(=O)C/C=C\[C@@H](C)[C@@H](/C=N\O[C@@H](C)CN1CCCc2nc(C)c(C)cc21)OC | nt | 2%[11.4 µM] | nt
O=C1C(C=NCc2cccnc2)=C(O)c2ccccc21 | nt | 10µM* | nt
CCOC(=O)c1cnc(SCC(=O)c2ccccc2)nc1N | nt | 4µM* | nt
Clc1ccc(-c2nnc3sc(Cc4cccs4)nn23)c(Cl)c1 | nt | 0%[25.5 µM] | 9.5*
C[N+]1(C)CC[C@@H](OC(=O)[C@@](O)(c2ccccc2)C2CCCC2)C1 | nt | -4%[25.5 µM] | nt
Cc1cccc(-c2ccc(C=Nc3c(C)n(C)n(-c4ccccc4)c3=O)o2)c1 | >77 | -28% | nt
CC1CCCC(NC(=O)c2ccc3c(=O)n(CC4CCCO4)c(=O)[nH]c3c2)C1C (configuration not stated) | 1.6* | 3% | >57
COc1ccc(Oc2ncc3nc(-c4cccc(C#N)c4)c(=O)n(C)c3n2)cc1 | nt | 2%[11.4 µM] | nt
COc1ccc(-n2c(C)cc(C(=O)Cn3nnc4ccccc4c3=O)c2C)cc1 | >77 | -27% | >57
N#CCCCCN1c2cccc3cccc(c23)S1(=O)=O | >77 | -1% | 7.9*
Cc1ccc(-n2c(C)cc(C3N=C(N)Nc4nc5ccccc5n43)c2C)c(C)c1 (configuration not stated) | ? | -1% | >57
O=C(c1cc(C(F)(F)F)cc(C(F)(F)F)c1)N1CCC[C@@]2(CCN(Cc3ccncc3)C2)C1 | nt | 0%[11.4 µM] | nt
O=C(NCc1ccncc1)c1ccc(Br)cc1 | nt | 0% | nt
CN(C)c1ncc2nc(-c3cc(F)cc(F)c3)c(=O)n(Cc3cccs3)c2n1 | nt | -2%[11.4 µM] | nt
COc1ccc(-n2nc3cc(C)c(NC(=O)c4cccnc4)cc3n2)cc1 | >77 | 2.5µM* | 9.6*
CCOC(=O)c1cnc(SCC(=O)c2ccc3c(c2)OCCO3)nc1N | >77 | 4% | >57
COc1ccc(NC(=O)N2CC[C@@]3(CCCN(C(=O)c4ccc(OC)cc4)C3)C2)cc1 | nt | 0%[11.4 µM] | nt
CN(C)CC[C@@H](C(=O)C(C)(C)C)c1ccccn1 | nt | 2%[11.4 µM] | nt
OCCNc1nc(N2CCN(Cc3ccccc3)CC2)nc2ccccc12 | 13* | -4% | nt
O=C(Nc1nnc(Cc2ccccc2)s1)c1cccs1 | >77 | -18% | >57
Clc1ccc(-c2nnc(-c3ccccc3)o2)c(Cl)c1 | >77 | 2µM* | 2.5*
COc1cc(CNc2nc3ccccc3[nH]2)cc(OC)c1OC | >77 | 2% | >57
O=C(CN1C(=O)c2cccc3cccc1c23)NCc1ccc2c(c1)OCO2 | >77 | 2% | 2.8*
C/C(=C\CNc1ncnc2c1ncn2[C@@H]1O[C@@H](CO)[C@@H](O)[C@H]1O)CO | nt | 1%[11.4 µM] | nt
CCOc1ccc(C(=O)Nc2nnc(C)s2)cc1OCC | nt | -3% | nt
SMILES | GBA mod | Luciferase inh | Bst PK mod
Cc1noc(C)c1-c1nc(NCc2cccs2)c2ccccc2n1 | nt | -3%[2.29 µM] | nt
CCOc1ccc2nc(N3CCCCCC3)sc2c1 | >77 | 13µM* | i
CN(CCc1ccccn1)c1ccc2c(c1)C(=O)c1ccccc1-2 | nt | -24%[11.4 µM] | nt
Cc1cccc(N2CC(=O)N(c3cccc(C)c3)CC2=O)c1 | nt | -1%[25.5 µM] | >26
CC(=O)Nc1ccc(C(=O)Nc2ccc3c(c2)OCO3)cc1 | i | -15% | >57
COC(=O)[C@@H]1C(O)[C@@H](C(=O)OC)[C@H](C)N(C)[C@@H]1C (some centres not stated) | nt | 1%[11.4 µM] | nt
COc1ccccc1CNc1cc(-c2cccc(C#N)c2)ncn1 | nt | -1%[2.29 µM] | nt
Cc1cc([C@](C)(N)C(=O)O)ccc1P(=O)(O)O | nt | 25µM* | nt
O=C(Nc1ccncc1)C1COc2ccccc2O1 (configuration not stated) | i | -2% | >57
CCCCN(CC)S(=O)(=O)c1ccc(C(=O)Nc2nnc(-c3ccccc3Cl)o2)cc1 | >77 | 2% | >57
Cc1cc(Cc2cc(Cc3cc(C)cc(C(C)(C)C)c3O)c(C)cc2C)c(O)c(C(C)(C)C)c1 | nt | 1%[11.4 µM] | nt
O=C(Nc1cccc(F)c1)N1CCCC2(CCN(C(=O)c3csnn3)CC2)C1 | nt | 2%[11.4 µM] | nt
COc1ccc2[nH]cc(CCNc3ccnc(-c4ccccc4Cl)n3)c2c1 | nt | 0%[2.29 µM] | nt
Cc1n[nH]c(C)c1-c1nc2ccccc2[nH]1 | >77 | 0% | >57
O=C1CC(c2cccs2)Sc2nc3ccccc3n21 (configuration not stated) | >77 | 16µM* | i
CC(C)CN1CC[C@@]2(CCCN(C(=O)c3ccco3)C2)C1 | nt | 1%[11.4 µM] | nt
COc1ccc(Cl)cc1-c1nc(-c2ccncc2)no1 | >77 | 0% | >57
COc1ccc2cc(C(=O)NCc3ccco3)c(=Nc3ccc(C(=O)O)cc3)oc2c1 | >77 | -29% | nt
COc1ccc(C(CC(=O)NC(C)(C)C)n2cccc2)cc1 (configuration not stated) | >77 | 1% | >57
COc1ccc(C2CC(c3ccccc3Cl)Nc3ncnn32)cc1OC (configuration not stated) | >77 | 6% | i
Cc1ccc(-c2cc(-c3ccccc3Cl)[nH]n2)c(O)c1 | nt | 10µM* | nt
CCN(CC)S(=O)(=O)c1cc(C(=O)Nc2ccccc2C(=O)O)ccc1OC | >77 | 20µM* | nt
CS(=O)(=O)N1CCC2(CCCN(c3cccc(-c4ccccc4)c3)C2)CC1 | nt | 0%[11.4 µM] | nt
CN(C)c1ccc(-c2cncnc2-n2ccnc2)cc1 | nt | 1%[2.29 µM] | nt
O=c1cc(-c2ccccc2)oc2cc(O[C@H]3O[C@H](CO)[C@@H](O)[C@H](O)[C@@H]3O)c(O)c(O)c12 | nt | -1%[11.4 µM] | nt
SMILES | GBA mod | Luciferase inh | Bst PK mod
COc1ccc(-c2nn(-c3ccccc3)cc2/C=N/n2cnnc2)cc1OC | >77 | ? | nt
CN(C)CC[C@H](c1ccc(Br)cc1)c1ccccn1 | nt | 4%[25.5 µM] | nt
C/C(CCN1CCCc2nc(C)c(C)cc21)=N\OC[C@@H](O)[C@@H]1O[C@@H]2OC(C)(C)O[C@@H]2[C@H]1O | nt | 2%[11.4 µM] | nt
CC(=O)N1CCC2(CCCN(C(=O)Nc3cccc(C#N)c3)C2)CC1 | nt | 1%[11.4 µM] | nt
COC(=O)[C@H](C)NC(=O)C/C=C\[C@@H](C)[C@H]1C=C[C@H](O)[C@@H](CO)O1 | nt | 0%[11.4 µM] | nt
O=C(Nc1cccc(F)c1)N1CCCC2(CCN(S(=O)(=O)c3ccccc3)CC2)C1 | nt | 2%[11.4 µM] | nt
CS(=O)(=O)N1CCC(C(=O)Nc2ccc(Oc3ccccc3)cc2)CC1 | 14* | -1% | >57
Cc1ccc(-c2cn3c(n2)CCCC3)cc1 | >77 | -1% | >57
O=S(=O)(NC1CCCC1)c1ccc(S(=O)(=O)N2CCCN(Cc3ccccc3)C2)cc1 | 15* | 3% | >57
CN(C)c1ccc(NC(=O)c2cccc(N3C(=O)CCC3=O)c2)cc1 | nt | 13µM* | nt
Cc1ccc(Nc2nc(CSc3nnnn3C)cs2)cc1 | >77 | 13µM* | ?
CN(C)c1ncc2nc(-c3cccs3)c(=O)n(C3CC3)c2n1 | nt | -3%[11.4 µM] | nt
O=C(Nc1nccs1)C1CCCN1S(=O)(=O)c1ccc(Cl)cc1 (configuration not stated) | >77 | 2% | 10*
Cc1ccc(C(=O)/C=C/Nc2ccccc2C(N)=O)o1 | >77 | 6.3µM* | 6.1*
COc1ccc(NC(=O)CN2CCN(CC(=O)Nc3ccccc3Cl)CC2)cc1Cl | nt | 1% | >57
CS(=O)(=O)N1CCC2(CC1)CN(C(c1ccccc1)c1ccccc1)C2 | nt | -1%[11.4 µM] | nt
c1cnc(N2CCN(c3ncnc4c3oc3ccccc34)CC2)nc1 | 5.7* | -1% | >57
N#Cc1c(NC(=O)CSc2nnc(-c3ccccc3O)n2-c2ccccc2)sc2c1CCCC2 | 10* | 0% | >57
Cc1cc(C)nc(N2CCC(C(=O)Nc3nnc(C)s3)CC2)n1 | 3* | -3% | >57
O=C(CSc1nnnn1C1CCCC1)c1ccc2c(c1)OCCO2 | >77 | 7.9µM* | i
Cc1occc1C(=O)Nc1ccccc1NC(=O)c1ccoc1C | >77 | 1% | >57
Sc1ccc2ccccc2c1CNCc1ccccc1 | nt | 3%[11.4 µM] | nt
C[C@@](N)(C(=O)O)c1cccc(CC(=O)O)c1 | nt | 2% | nt
CC[C@@]12CCCN3CCc4c(n(c5ccccc45)[C@](O)(C(=O)OC)C1)[C@H]32 | nt | 2%[11.4 µM] | nt
COc1cccc(-c2cc(C(=O)Nn3cnnc3)c3ccccc3n2)c1 | nt | 3.2µM* | nt
CC(C)CN=C(N)N=C(N)N | nt | 2%[11.4 µM] | nt
CC(=O)Nc1cccc(-c2csc(NCc3ccco3)n2)c1 | ? | -18% | nt
COc1ccc(N2CCCn3c2nc2c3c(=O)n(CCc3ccccc3)c(=O)n2C)cc1 | 12* | 0% | >57
COc1ccccc1N1CCN(c2ccc(-c3ccccc3)nn2)CC1 | >77 | 0.63µM* | 1.6*

Screening data from PubChem BioAssay.
